Compound activity from PubChem BioAssay.
Sampled rows, rich in hits. Any-hit rate of the full collection: about 21%.
HCV inh: qHTS Assay for Inhibitors of Hepatitis C Virus (HCV) | Huh7.5.1 HCVcc-Cre infection, luciferase reporter, 44 h | Potency, µM (series often up to 41.8 µM), without a hit: at the highest dose activity change, negative = inhibition, actives largely listed as inhibitors | 340,000 tested, 3.4% active; further: potency means the concentration at half of the fitted maximal effect; on the % scale 0 is the no-effect control and ±100 the full control effect
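Antiviral activity was scored by luciferase reporter output from cells infected with HCVcc-Cre (~0.5 moi) in presence of compound, 44 h infection period, cells seeded 1,000/well 4 h prior.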
Pf growth 96h: Primary qHTS for delayed death inhibitors of the malarial parasite plastid, 96 hour incubation; AID 504834, 2011; 320,000 tested, 6.9% active; P. falciparum luciferase reporter growth, 96 h; Potency, µM (top dose mostly 28.7 µM), for the others: top-dose activity change, negative = inhibition, most hits filed as inhibitors; further: potency means the concentration at half of the fitted maximal effect; on the % scale 0 is the no-effect control and ±100 the full control effect
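Infected RBCs, 2% Hct / 0.05% parasitemia final; luciferase-reporter P. falciparum; cpd 96 h, 37 C, 5% CO2; luciferase detection reagent; luminescence.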
AMA1 RON2 block: qHTS for Inhibitors of AMA1-RON; Towards Development of Antimalarial Drug Lead: Primary Screen; Potency, µM (doses to about 58.2 µM), for inactives: top-dose activity change, negative = inhibition, usual class: inhibitors; 360,000 tested, 0.2% active; AlphaScreen AMA1-biotinylated RON2 peptide binding; Plasmodium falciparum AMA1 (3D7) - RON2 peptide interaction; AID 720542, 2013;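 further: potency means the concentration at half of the fitted maximal effect; 0% = vehicle wells and -100% = peptide control; nearly all actives have a fitted effect of over 45% in size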
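AMA1 (3D7) with his tag at 25 nM final met compounds first, then biotinylated RON2 peptide at 25 nM; detection used donor plus acceptor beads, 10 µg/mL apiece, read by AlphaScreen after 30 min at room temperature.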
Pf growth 48h: Primary qHTS for delayed death inhibitors of the malarial parasite plastid, 48 hour incubation; 310,000 tested, 5.9% active; Potency, µM (top dose mostly 28.7 µM), without a hit: at the top dose activity change, negative = inhibition, hits mostly inhibitors; P. falciparum luciferase growth in erythrocytes, 48 h; AID 504832, 2011; further: potency means the concentration at half of the fitted maximal effect; on the % scale 0 is the no-effect control and ±100 the full control effect
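Erythrocytes infected with P. falciparum carrying an integrated firefly luciferase reporter (2% hematocrit, 0.1% parasitemia final) were exposed to compounds in RPMI 1640 with 0.5% Albumax at 37 C, 5% CO2. Growth inhibition was scored as reduced luminescence.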
Shiga inhibitor: A qHTS for Small Molecule Inhibitors of Shiga Toxin | 290,000 tested, 9.2% active | Vero cells, Shiga toxin protein synthesis inhibition reporter | AID 2315, 2010 | inhibition, % at 38.7 µM; in the data active means inhibition mostly above about 28%, no sharp cut-off; inactive means mostly below about 43%; further: 0% is about no effect
Cycloheximide cs: Cycloheximide Counterscreen for Small Molecule Inhibitors of Shiga Toxin; cell reporter, cycloheximide protein synthesis inhibition counterscreen; max response, %; 300,000 tested, 12% active; in the data active means max response mostly above about 13%, no sharp cut-off; inactive means mostly below about 14%; further: read at 38.3 µM for the half of the compounds with a filed dose; 0% is about no effect
* = called active by the depositor; u = inconclusive; x = no result shown; [ ] = dose if it differs, or a comment. Unless noted, the call rests on the fitted dose curve; in most records, active means well fitted curve in the direction sought with a large enough effect; inconclusive means small, poorly fitted or top-dose-only effect, or another doubt; inactive means no such curve, though single readings can be large; an effect the other way counts as inactive or inconclusive.

SMILES	HCV inh	Pf growth 96h	AMA1 RON2 block	Pf growth 48h	Shiga inhibitor	Cycloheximide cs
O=C(COc1ccc(/C=N/NS(=O)(=O)c2ccccc2)cc1)Nc1ccccc1	19.1%	u	-9.8%	44.7%	60.2	21.0*
Cc1c(C(=O)NCc2ccc(C(C)C)cc2)sc(=O)n1Cc1ccc(S(=O)(=O)N(C)C)cc1	x	x	-9.0%	x	x	x
Cc1ccc(S(=O)(=O)n2nc(OC(=O)c3c(-c4ccccc4Cl)noc3C)cc2N)cc1	9.2%	2.08µM*	-13.2%	11.3%	-1.6	-3.9
COc1cc(CNCCN2CCOCC2)ccc1OCc1c(Cl)cccc1Cl	u	46.7%	x	u	-18.2	-5.3
Cc1ccc(-c2c(C3C4C=CCCC4(C)C(=O)N3Cc3ccccc3)ccc3ccccc23)cc1 (stereo unspecified)	x	x	x	x	6.6	9.3
COc1ccccc1N1CCN(C(=O)CCC(=O)Nc2nnc(CC(C)C)s2)CC1	4.1%	4.4%	-3.9%	0.0%	11.2	-2.9
Cc1nc(C#N)c(N/N=C/c2c(F)cccc2Cl)o1	0.6%[8.37 µM]	29.8%	108.1%	68.2%	35.0	28.1*
CNC[C@H](CC1CCCCC1)NC[C@H](CO)NCCc1cccc(C(F)(F)F)c1	u	1.85µM*	106.9%	u	-10.6	-6.5
Cc1ccc(-c2nnc(CSc3nnc(C)s3)o2)cc1	11.2%	x	1.4%	93.0%	79.5	33.3*
COc1cccc(NC(=O)c2ccccc2-c2nc(-c3ccccc3)no2)c1	u	5.5%	1.5%	-12.5%	28.2	18.9*
CCCN(CCC)CCCNC(=O)c1cc2c(=O)n(CC)c3ccccc3c2s1	7.94µM*	u	19.9%	-18.2%[0.00184 µM]	-6.1	-5.7
CCOc1cccc2sc(=NC(=O)c3ccco3)n(CC(=O)OC)c12	11.2µM*	-28.4%	6.1%	u	68.3*	36.9*
O=C(CCc1nnc(CCc2c[nH]c3ccccc23)o1)NC1CCC1	-15.6%	-14.1%	29.2%	6.3%	179.6*	52.7*
CCCOc1ccc(NC2=CC(=O)CC(C)(C)C2)cc1	19.1%	x	-7.9%	-0.1%	47.5	17.0*
COc1cc2ccccc2cc1C(=O)OCc1nc2ccsc2c(=O)[nH]1	-20.3%	-15.8%	-4.2%	10.4%	x	x
Cc1ccc(NCC(=O)N/N=C\c2cccc(O)c2)cc1	15.9%	11.5%	51.3%	8.9%	28.9	17.7*
Cc1ccc(S(=O)(=O)N2CCCC(C(=O)Nc3ccc(C(=O)O)cc3)C2)cc1Cl (stereo unspecified)	2.7%	0.9%	-2.8%	-24.2%	0.8	-1.9
CCOC(=O)c1c(C)[nH]c(C(=O)CSc2ccccc2)c1C	u	220.3%	-3.3%	127.8%	53.4*	43.4*
Cc1ccc(S(=O)(=O)NC(=O)c2cc(C)n(-c3cc(S(=O)(=O)N4CCOCC4)ccc3N3CCCC3)c2C)cc1	-9.4%	4.65µM*	-2.5%	x	-20.8	-2.3
COc1ccc(C(=O)Nc2cc(C(=O)c3ccccc3)c(C)oc2=O)cc1	0.2%	65.3%	0.0%	-19.8%	29.4	10.5
CN1N=C(C(=O)Nc2ccc3c(c2)CCC3)CCC1=O	-18.6%	121.0%	-9.7%	70.1%	76.0*	28.0*
COc1ccccc1-c1nc(SCC(=O)N2CCC(C(N)=O)CC2)n[nH]1	6.8%	-47.1%	-22.5%	-11.2%	x	x
COc1ccccc1NS(=O)(=O)c1ccc(C(=O)NCC(c2ccco2)N2CCCCC2)cc1 (stereo unspecified)	-17.2%	x	0.0%	x	x	x
Cc1ccc(-c2cc3ccccc3nc2N2CCCC2)cc1	u	3.2%	68.9%	u	-23.5	-3.5
COc1cccc(-c2c(C#N)c(N)nc3c2c(=O)nc2sccn23)c1	x	20.7%	x	u	-18.4	-7.6
COc1ccc(C2C3=C(CC(C)(C)CC3=O)Oc3ncn(Cc4ccccc4)c(=N)c32)cc1 (stereo unspecified)	u	13.1µM*	u	x	-11.8	-5.6
